Screening data from PubChem BioAssay.
GLP1R ag: activates the human GLP-1 receptor; P43220; HEK293 GLP-1R CRE-luciferase, luminescence, 4-6 h; cells express a hypersensitive GLP-1R form; Potency, µM (top dose mostly 45.6 µM), for inactives: at the highest dose activation, most hits filed as activators; 0.007% of 380,000 active; AID 624172; further: potency means the concentration at half of the fitted maximal effect; % of control where 0% means no effect
Target sequence (P43220 whole entry, looked up): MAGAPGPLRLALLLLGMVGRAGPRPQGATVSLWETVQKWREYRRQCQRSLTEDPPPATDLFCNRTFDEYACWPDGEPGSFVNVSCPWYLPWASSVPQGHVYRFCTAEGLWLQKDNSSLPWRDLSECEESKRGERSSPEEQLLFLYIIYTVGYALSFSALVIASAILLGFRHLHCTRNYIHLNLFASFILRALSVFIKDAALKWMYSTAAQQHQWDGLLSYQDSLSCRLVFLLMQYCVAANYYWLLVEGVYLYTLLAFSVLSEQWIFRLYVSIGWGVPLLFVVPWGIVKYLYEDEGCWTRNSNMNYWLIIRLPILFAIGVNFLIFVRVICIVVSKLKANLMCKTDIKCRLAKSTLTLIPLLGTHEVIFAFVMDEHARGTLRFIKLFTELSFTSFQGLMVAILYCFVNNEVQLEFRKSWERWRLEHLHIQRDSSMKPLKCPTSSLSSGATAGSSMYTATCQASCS
DRD3 agonist: D3 dopamine receptor (human) agonism; D3R DiscoveRx beta-arrestin cells, luminescence, 90 min; AID 652048; 0.58% of 410,000 active; P35462; max activation, %; in the data active means max activation above about 30%; further: 0% is about no effect
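Cells at 1500/well, incubated overnight, then treated with pinned compounds (dopamine as control) for 90 min at 37 degrees C. DiscoveRx reagent added for 30 - 60 minutes at room temperature; luminescence read.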
GLP-1R inv ag: GLP-1 receptor (human) inverse agonism; P43220; HEK293 GLP-1R CRE-luciferase, luminescence, 24 h; GLP-1R form is constitutively active; Potency, µM (doses to about 38.3 µM), inactives show at the highest dose activity change, negative = inhibition, most hits filed as inhibitors; 1.6% of 410,000 active; further: potency means the concentration at half of the fitted maximal effect; on the % scale 0 is the no-effect control and ±100 the full control effect; nearly all actives have a fitted effect of over 55% in size
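GLP-1R inverse agonism mode: basal reporter luminescence in engineered HEK293 cells measured after one day of compound exposure at 37 deg C, with a 12 min room-temperature detection step.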
D3 antag: D3 dopamine receptor (human) antagonism; P35462; D3R cells, DiscoveRx beta-arrestin luminescence, antagonist mode; stronger effect = lower value; max response, negative = inhibition, %; 2.5% of 360,000 active; in the data active means max response below about -50%; inconclusive means no clear call, values can overlap the other calls; further: on the % scale 0 is the no-effect control and ±100 the full control effect
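Cells expressing the human receptor were seeded at 1500 cells/well, incubated overnight at 37 degrees C in 5% CO2, then exposed to library compounds with dopamine controls for 90 minutes at 37 degrees C before luminescent detection.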
* = called active by the depositor; u = inconclusive; x = no result given; [ ] = another dose, or the depositor's remark. Shown are actives, neighbours in structure and some others; about 4.3% of the full set was active somewhere. Unless noted, the call rests on the fitted dose curve; in most records, active means well fitted curve in the direction sought with a large enough effect; inconclusive means small, poorly fitted or top-dose-only effect, or another doubt; inactive means no such curve, though single readings can be large; an effect the other way counts as inactive or inconclusive.

SMILES	GLP1R ag	DRD3 agonist	GLP-1R inv ag	D3 antag
CN(C)c1ccc(-c2ccnc3c2CC(C)(C(=O)Nc2ccc(Cl)cc2)O3)cc1 (centres undefined)	0.2%	0.4	u	-1.7
Cc1oc(-c2cccc(Cl)c2)nc1CN1CCC(C(=O)N2CCN(c3ccccc3F)CC2)CC1	-1.0%	-12.2	u	-63.1*
COc1ccc(C(CNC(=O)c2ccccc2C)N2CCCC2)cc1 (centres undefined)	-7.9%	-34.1	0.0%	-85.3*
O=C(CC(CC(=O)c1ccccc1)c1ccccn1)c1ccccc1	14.5%	-7.8	10µM*	25.6
CC(CSC(=O)c1ccccc1)C(=O)N1CC(Sc2ccccc2)CC1C(=O)O (centres undefined)	3.4%	x	x	x
NC(=O)c1cccn1Cc1cccc(Cl)c1	-4.0%	-10.1	0.0%	12.8
CCNC(=S)N/N=C1\CCCCc2ccccc21	8.1%	0.0	3.55µM*	-6.2
CC(CN1CCCC1)OC(=O)c1ccc(Cl)cc1Cl (centres undefined)	-5.6%	-19.7	20.3%	-79.6*
O=C(NCCN1CCCCC1)c1cc(COc2c(F)cccc2F)on1	10.4%	-28.4	-18.6%	-61.7*
c1csc(-c2nc(CN3CCSCC3)cs2)c1	-2.3%	-35.0	u	-57.8*
O=C(/C=C/c1ccc(O)c(O)c1)O[C@@H]1C[C@@](OC(=O)/C=C/c2ccc(O)c(O)c2)(C(=O)O)C[C@@H](O)[C@@H]1O	x	5.1	x	x
CCn1nnnc1SCC(=O)NNC(=O)C1CCCCC1	9.2%	-2.5	-0.9%	-80.2*
CCCCn1nnnc1C(CCSC)N1CCN(C/C=C/c2ccccc2)CC1 (centres undefined)	0.9%	-15.4	-22.4%	-121.6*
CCc1ccccc1NC(=O)C1CCN(S(=O)(=O)c2cn(C)cn2)CC1	x	5.5	4.5%	x
COCCCNc1ccn2nc(-c3ccccc3)cc2n1	-6.0%	5.7	3.98µM*	11.5
CCN1C/C(=C/c2cccc([N+](=O)[O-])c2)C(=O)/C(=C/c2cccc([N+](=O)[O-])c2)C1	-14.7%	-7.5	u	-29.7
Cc1ccc(-n2nnnc2SCC(=O)NC2CCCc3ccccc32)cc1 (centres undefined)	-1.0%	-9.5	10µM*	-21.2
CCCCNCC1C(Oc2ccc(Cl)cc2)C(=O)N1c1ccccc1C (centres undefined)	3.4%	-24.5	10µM*	u
COC(=O)c1ccc(Cl)cc1NC(=O)N(Cc1ccc(C)o1)C1CCN(C(C)=O)CC1	x	1.4	-8.1%	x
Cc1nnc(N2CCN(Cc3ccccc3)CC2)[nH]c1=O	-2.0%	-11.0	-0.7%	-53.5*
Cc1cc(C)c(C(=O)N2CCCC(N3CCN(c4cccc(C(F)(F)F)c4)CC3)C2)o1 (centres undefined)	4.7%	-4.7	u	-54.4*
Cc1ccc(C)c(CSc2nnc3[nH]c(=O)cc(C)n23)c1	x	-5.1	0.1%	x
O=S1(=O)OC(c2ccc(O)cc2)(c2ccc(O)cc2)c2ccccc21	-0.9%	-6.3	x	x
COc1ccc(N2CCN(C(=O)c3cc(-c4ccc(F)cc4)[nH]c3C)CC2)cc1	6.7%	4.2	10µM*	-17.1
COc1ccccc1NC(=O)Cn1c(=O)n(Cc2nc(C)no2)c(=O)c2cc3c(cc21)OCO3	x	1.7	-5.9%	x
SMILES	GLP1R ag	DRD3 agonist	GLP-1R inv ag	D3 antag
OC(COc1ccc(CNCc2cccnc2)cc1)CN1CCc2ccccc2C1 (centres undefined)	-3.2%	3.6	u	-103.3*
COc1ccc(-c2cc(C(=O)NC(C)c3ccccc3)c3cc(C(C)C)ccc3n2)cc1 (centres undefined)	x	6.4	3.4%	x
O=C(CN1CCN(CCOCCO)CC1)N1c2ccccc2Sc2ccc(Cl)cc21	-1.0%	8.0	u	-14.3
COC(=O)c1cc(NS(=O)(=O)c2ccc3c(c2)CCC(=O)N3)cc(C(=O)OC)c1	0.0%	32.5*	-3.3%	31.3
Cc1nn2c(C)c(C(=O)NCc3cccc(Br)c3)cnc2c1-c1ccccc1	x	7.4	-23.6%	x
Cc1nnc(SCC(=O)Nc2ccc(S(=O)(=O)N3CCCC3)cc2)n1N	-9.1%	7.7	-0.8%	15.6
CN1CCN(c2ccc(NC(=O)CSc3nnnn3-c3ccccc3F)cc2)CC1	-1.2%	-1.0	2.82µM*	6.3
C=C1CCC(O)C/C1=C/C=C1\CCC[C@]2(C)[C@@H]([C@H](C)/C=C/[C@H](C)C(C)C)CC[C@@H]12 (some centres undefined)	16.6%	x	x	x
